HT1080 IDH1KD tx = HT-1080 IDH1 knockdown cell toxicity (counter line); HT-1080 IDH1 knockdown viability, ATP luminescence, 48 h; Potency, µM (highest dose often 46.1 µM), without a hit: top-dose activity, negative = toxicity, most hits filed as cytotoxic; actives 2% (n = 360,000);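 also: potency is read from the fitted curve at half-maximal effect; 0% = DMSO wells and -100% = cell-free medium wells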
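Assay cells: HT-1080 with IDH1 knockdown, 750 per well, RPMI/5% FBS. Exposure: 48 h at 37 °C following 2 h pre-incubation. Read: CellTiter-Glo luminescence; fitted concentration-response, curve class assigned.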
HT1080-NT tox = kills 2HG-producing HT-1080-NT fibrosarcoma cells. actives 1.6% (n = 360,000). HT-1080-NT fibrosarcoma viability, CellTiter-Glo ATP luminescence, 48 h. AID 686970. Potency, µM (top dose mostly 46.1 µM), inactives show at the highest dose activity, negative = less viability, usual class: cytotoxic;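 also: NT is the 2HG producing partner of a matched IDH1 knockdown line; potency is read from the fitted curve at half-maximal effect; 0% = DMSO-treated cells and -100% = media-only wells without cells; nearly all actives have a fitted effect of over 55% in size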
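Viability of the 2HG-overproducing fibrosarcoma line after 48 hours of compound exposure at 37 degrees C was determined by luminescence with CellTiter-Glo, and concentration-effect curves were then fitted and categorized.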
TDP1 cell CPT = growth inhibition of DT40 Tdp1-/-;hTDP1 cells with camptothecin (screen for TDP1 inhibitors) | chicken DT40 Tdp1-/-;hTDP1 cells + 20 nM CPT, ATP luminescence, 48 h | Potency, µM (top dose mostly 46.2 µM), for the others: at the top dose activity change, negative = growth inhibition, hits mostly inhibitors | actives 12% (n = 420,000) | AID 686979; also: potency is read from the fitted curve at half-maximal effect; nearly all actives have a fitted effect of over 55% in size
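Chicken DT40 Tdp1-/- cells complemented with human TDP1, 400 cells/well, exposed to compounds plus 20 nM camptothecin for at least 48 h at 37 C; viability read as ATP content by CellTiter-Glo luminescence.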
IL1B secr inh = blocks inflammasome-driven IL-1 beta release | THP-1 LPS/ATP IL-1B secretion, AlphaLISA, 16 h; hits give low values | activity change, % at 57.5 µM | actives 4.7% (n = 360,000) | AID 743279; in the data active = activity change below about -50%; inconclusive = mostly about -30% to -49%
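Secreted IL-1B measured by AlphaLISA bead assay after 16 h compound exposure of THP-1 cells; compounds (final up to 57.5 uM) added 1 h before LPS (250 ng/mL) and ATP (1.25 mM) stimulation; lower signal means less secretion.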
DT40 TDP1 no CPT = qHTS for Inhibitors of human tyrosyl-DNA phosphodiesterase 1 (TDP1): qHTS in cells in absence of CPT | AID 686978, 2013 | Potency, µM (top dose mostly 46.2 µM), for inactives: at the top dose activity change, negative = growth inhibition, hits mostly inhibitors | DT40 Tdp1-/- hTDP1 cells, no CPT, ATP luminescence, 48 h | actives 15% (n = 420,000); also: potency is read from the fitted curve at half-maximal effect; nearly all actives have a fitted effect of over 55% in size
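Growth kinetics read by CellTiter-Glo luminescence after ≥48 hr at 37 °C. Cells: DT40 Tdp1-/- stably carrying human TDP1, 400 per well, compound exposure in the absence of CPT (DMSO vehicle).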
ELG1 DNA repair = blocks ELG1-dependent DNA repair in HEK293T cells; HEK293T ELG1-luciferase reporter, luminescence, 16 h; DNA damage induced by 5-fluorouridine; Potency, µM (top dose mostly 46.1 µM), without a hit: at the highest dose activity change, negative = inhibition, hits mostly inhibitors; actives 2.3% (n = 330,000); also: potency is read from the fitted curve at half-maximal effect; nearly all actives have a fitted effect of over 55% in size
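Overnight (16 hr) co-exposure of 2,000 cells/well to 5-fluorouridine and compound at 37 °C preceded detection. Luciferase was quantified via ONE-Glo luminescence; loss of signal denotes inhibition.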
Starred values were filed as active, the others as inactive; ? = inconclusive; . = no result given; ! = not confirmed by another sample. Most compounds without a hit are left out; they make up all but 19% or so of the library. Unless noted, calls follow the shape of the dose curve; as a rule, active = well fitted curve in the direction sought with a large enough effect; inconclusive = small, poorly fitted or top-dose-only effect, or another doubt; inactive = no such curve, though single readings can be large; an effect the other way counts as inactive or inconclusive. Unless noted, % is scaled to controls: 0 for no effect and ±100 for the full control effect.

SMILES	HT1080 IDH1KD tx	HT1080-NT tox	TDP1 cell CPT	IL1B secr inh	DT40 TDP1 no CPT	ELG1 DNA repair
Cc1cccc(OCCC(=O)Nc2ccc(N3CCOCC3)cc2N2CCOCC2)c1	1%	15%	-26%	?	?	-10%
CC[C@H](C)C(=O)O[C@H]1CCC=C2C=C[C@H](C)[C@H](CC[C@@H]3C[C@@H](O)CC(=O)O3)[C@H]21	7.3µM*	4.1µM*	?	5	15µM*!	6%
CN(C)S(=O)(=O)c1ccc(N2CCCC2)c(C(=O)N2CCN(S(=O)(=O)c3ccc(F)c(F)c3)CC2)c1	-1%	-1%	-29%	9	-19%	.
CCc1nc(SCC(=O)NNC(=O)c2ccc(OC)cc2)c2ccccc2n1	9%	0%	?	-29	-16%	1%
N#C/C(=C\c1ccc(-c2cccc([N+](=O)[O-])c2)o1)c1nnc(N2CCOCC2)n1-c1ccccc1	.	.	.	.	.	5.8µM*
CC(C)COc1ccc(C(=O)Nc2onc3c2CCCC3)cc1	.	.	13µM*	.	23µM*	.
COc1cc(OC)c(C#N)c(S(=O)(=O)Cc2ccccc2)c1	8%	25%	-2%	-21	-9%	-4%
O=C(Cc1cccs1)NCCS(=O)(=O)N1CCN(c2ccccc2F)CC1	?	?	7.3µM*	7	5.8µM*	-14%
Cc1csc(NC(=O)C(NC(=O)c2ccccc2F)C(C)C)n1 (stereo unspecified)	-4%	-13%	?	1	21µM*	?
O=C(CCn1c(=O)c2cccn2c2cccnc21)N1CCN(c2ccc(Cl)cc2)CC1	.	.	10µM*	.	13µM*	.
CC(=NNC(=S)N1CCN(c2ccccn2)CC1)c1ccccn1	?	-9%	18µM*	41	16µM*	.
O=C(CS(=O)(=O)Cc1ccccc1)N1CCN(c2cccc(C(F)(F)F)c2)CC1	-5%	0%	?	-5	?	-11%
COc1cccc(-c2nn(C)c3sc(C(=O)NCc4ccc5c(c4)OCO5)cc23)c1	-7%	6%	13µM*	-13	?	?
CC(C)(C)N1CC(c2nc3ccccc3n2Cc2ccc(Cl)cc2)CC1=O (stereo unspecified)	-29%	-17%	-22%	-15	?	-26%
O=C(COC(=O)c1ccc(S(=O)(=O)C(F)F)cc1)Nc1cccnc1Cl	15%	4%	9%	1	-12%	-5%
CSc1ccccc1NC(=O)CN(C)CC(=O)Nc1cc(C)ccc1C	-1%	-9%	-4%	0	21µM*	?
C/C(=N\NC(=O)C1CC1(c1ccccc1)c1ccccc1)c1cccc([N+](=O)[O-])c1 (stereo unspecified)	11%	18%	?	7	7.3µM*	-1%
O=C(NCCn1cc(SCc2ccc(F)cc2)c2ccccc21)c1c(F)cccc1F	-13%	?	?	-61*	?	?
COc1ncc2nc(-c3ccc(F)cc3)c(=O)n(C3CC3)c2n1	.	.	11%	.	46%	.
CC(=O)c1cccc(NC(=O)CSc2nnc3ccc(-c4ccc(C)cc4)nn23)c1	.	.	-29%	.	-10%	.
Cc1ccc([N+](=O)[O-])cc1NC(=O)c1ccoc1C	-1%	5%	?	?	-24%	?
CCC(=O)N1Cc2cc(C(=O)Nc3nccs3)nc(-c3cccc(-c4ccccc4OC)c3)c2[C@@H]1CCO	-11%	?	4.6µM*	-4	4.6µM*	.
COc1cccc(NC(=O)CN(C)C(C)C(=O)N2CCCCC2)c1 (stereo unspecified)	15%	-1%	-25%	9	-12%	15%
COc1ccc(OC)c(C(=O)/C=C/c2ccccc2C(F)(F)F)c1	?	?	26µM*	-110*	21µM*	?

Source: PubChem (National Center for Advancing Translational Sciences (NCATS))
